Assay results as given in PubChem BioAssay (Tox21).
Inconclusive results are not listed. Active and inactive are the calls of the source. Unless noted, the call rests on the fitted dose curve; in most records, active means well fitted curve in the direction sought with a large enough effect in the repeat runs; inconclusive means weak or mixed curves; inactive means no such curve, though single readings can be large; an effect the other way counts as inactive or inconclusive.

Assays:
[1] = qHTS assay to identify small molecule agonists of the vitamin D receptor (VDR) signaling pathway - cell viability counter screen (AID 743224); settings: VDR-bla HEK293T viability, CellTiter-Glo luminescence, 16 h; series mostly up to 62.6 µM; further: nearly all actives have a fitted effect of over 50% in size
Outline: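 Luminescence from CellTiter-Glo, read after 30 min at room temperature, reports viability of VDR-bla cells treated with compounds for 16 h at 37C in the wells used for the beta-lactamase FRET read.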

[2] = qHTS assay to identify small molecule agonists of the NFkB signaling pathway - cell viability counter screen (AID 1159515; calls by dose curve; further: nearly all actives have a fitted effect of over 55% in size); settings: NFkB-bla ME-180 viability, CellTiter-Glo luminescence, 5 h; series mostly up to 61 µM
Outline: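 Luminescence from CellTiter-Glo (30 min, room temperature) gives viability, measured in the same wells as the beta-lactamase reporter read. Cells were NFkB-bla ME-180, 2,000 per well, treated 5 hr with compounds.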

[3] = qHTS assay to identify small molecule agonists of the endoplasmic reticulum stress response signaling pathway (AID 1159516; active means well fitted activation curve with a large enough effect in the signal ratio in the repeat runs, not every such curve was filed as active; the % refers to the signal ratio); settings: ESRE-bla HeLa, ER stress beta-lactamase reporter, 5 h; series mostly up to 61 µM
Outline: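 Read-out is beta-lactamase cleavage of a FRET substrate (405 nm excitation; 460 and 530 nm emissions) in ESRE-bla HeLa cells after a 5 hr compound exposure at 37 C. Substrate incubation ran 2 hr at room temperature.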

[4] = qHTS assay to identify small molecule agonists of the endoplasmic reticulum stress response signaling pathway - cell viability counter screen (AID 1159517; calls by dose curve;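 further: HeLa cells carrying an ER stress response element beta-lactamase reporter; nearly all actives have a fitted effect of over 50% in size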); settings: ESRE-bla HeLa viability, CellTiter-Glo luminescence, 5 h; series mostly up to 61 µM
Outline: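 HeLa cells carrying an ESRE-driven beta-lactamase reporter receive compound for 5 hr at 37 C. Cell viability is then gauged with CellTiter-Glo by luminescence, 30 min at room temperature.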

[5] = qHTS assay to identify small molecule antagonists of the retinoid-related orphan receptor gamma (ROR-gamma) signaling pathway - cell viability counter screen (AID 1159520); settings: Tet-on RORgamma CHO cells viability, ATP luminescence, 16 h; series mostly up to 92.4 µM; further: nearly all actives have a fitted effect of over 50% in size
Outline: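 Cytotoxicity was read from cellular ATP (CellTiter-Glo luminescence) after 16 hr at 37 C with 1 uM doxycycline induction. The inducer was added 2 hr after compound transfer to Tet-on ROR gamma CHO cells.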

[6] = molecular target: Nuclear receptor ROR-gamma (Homo sapiens) (UniProt P51449); experiment: qHTS assay to identify small molecule antagonists of the retinoid-related orphan receptor gamma (ROR-gamma) signaling pathway (AID 1159521;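 further: CHO cells with doxycycline inducible ROR-gamma driving an RORE luciferase reporter; top concentration of the series differs between compounds; nearly all actives have a fitted effect of over 50% in size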); settings: Tet-on RORgamma CHO cells, RORE-luciferase, 16 h; series mostly up to 92.4 µM
Outline: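 RORγ antagonism is scored from reduced reporter luminescence in Tet-on CHO cells. Induction used 1 uM final doxycycline hyclate for 16 h at 37 C, following a 2 h compound exposure.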

[7] = qHTS assay to identify small molecule agonists of the AP-1 signaling pathway - cell viability counter screen (AID 1159525; calls by dose curve; further: nearly all actives have a fitted effect of over 55% in size); settings: ME-180 AP-1-bla cells viability, ATP luminescence, 5 h; series mostly up to 76.8 µM
Outline: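 Luminescent ATP readout (Cell Titer Glo, 30 min RT), normalised to DMSO and tetra n-octyl ammonium bromide controls. Cells were ME-180 AP-1-bla in 0.5% dialyzed FBS Opti-MEM, with a 5 h, 37 °C compound exposure.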

[8] = qHTS assay to identify small molecule agonists of the AP-1 signaling pathway (AID 1159526; calls by dose curve); settings: ME-180 (cervical carcinoma) AP-1-bla reporter, beta-lactamase FRET ratio, 5 h; series mostly up to 76.8 µM
[9] = molecular target: Retinoic acid receptor RXR-alpha (Homo sapiens) (UniProt P19793); experiment: qHTS assay to identify small molecule agonists of the RXR signaling pathway (AID 1159527; calls by dose curve; further: nearly all actives have a fitted effect of over 35% in size); settings: HEK293T RXRa-UAS-bla, beta-lactamase ratio, 16 h; series mostly up to 76.8 µM
Outline: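 qHTS of the Tox21 10K library in GeneBLAzer RXR-alpha HEK 293T cells carrying a beta-lactamase reporter […]; 16 hr treatment, 9-cis retinoic acid as agonist control, FRET read-out.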

[10] = qHTS assay to identify small molecule agonists of the RXR signaling pathway - cell viability counter screen (AID 1159529); settings: RXR-alpha-bla HEK293T viability, CellTiter-Glo, 16 h; series mostly up to 76.8 µM; further: nearly all actives have a fitted effect of over 50% in size
Outline: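 Cell viability is measured by CellTiter-Glo luminescence, 30 min at room temperature, in wells already read for beta-lactamase. Engineered HEK 293T cells (RXR-alpha-UAS-bla) are dosed 16 hr at 37 C. Tetraoctyl ammonium bromide serves as positive control.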

[11] = qHTS assay to identify small molecule antagonists of the retinoid acid receptor (RAR) signaling pathway - cell viability counter screen (AID 1159551); settings: C3RL4 cells viability, ATP luminescence (CellTiter-Glo), 6 h; series mostly up to 92.4 µM; further: nearly all actives have a fitted effect of over 35% in size
Outline: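 Luminescent ATP quantitation (CellTiter-Glo) gave cell viability in C3RL4 cells exposed to test chemicals for 6 h at 37 C alongside 1 uM final retinol.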

[12] = qHTS assay to identify small molecule antagonists of the retinoic acid receptor (RAR) signaling pathway (AID 1159552; further: nearly all actives have a fitted effect of over 50% in size); settings: C3RL4 RARE luciferase reporter, retinol-stimulated, 6 h; series mostly up to 92.4 µM
Outline: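 Quantitative HTS in C3RL4 RARE-luciferase reporter cells. Compounds were added with 1 uM (final) retinol; luminescence was read after 6 hr.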

[13] = qHTS assay to identify small molecule agonists of the retinoic acid receptor (RAR) signaling pathway (AID 1159553); settings: C3RL4 RARE luciferase reporter, agonist, 6 h; series mostly up to 73.3 µM
Outline: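 Luminescence from a RARE-driven luciferase reporter in C3RL4 cells served as the read-out, measured after 30 min with detection reagent at room temperature. Compounds in DMSO were applied for 6 hr at 37 C following overnight seeding.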

[14] = qHTS assay to identify small molecule antagonists of the vitamin D receptor (VDR) signaling pathway - cell viability counter screen (AID 743225); settings: VDR-bla HEK293T viability, CellTiter-Glo luminescence, 16 h; series mostly up to 61 µM; further: nearly all actives have a fitted effect of over 50% in size
Outline: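 Cells (VDR-UAS-bla HEK 293T) are plated, rested 4 h at 37C, dosed with compound and 3 nM final 1-alpha,25-dihydroxy vitamin D3, and incubated 16 h. Viability is taken from CellTiter-Glo luminescence in the reporter wells.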

Measured: Potency

Chain of Retinoic acid receptor RXR-alpha (Homo sapiens) (P19793 whole entry, looked up): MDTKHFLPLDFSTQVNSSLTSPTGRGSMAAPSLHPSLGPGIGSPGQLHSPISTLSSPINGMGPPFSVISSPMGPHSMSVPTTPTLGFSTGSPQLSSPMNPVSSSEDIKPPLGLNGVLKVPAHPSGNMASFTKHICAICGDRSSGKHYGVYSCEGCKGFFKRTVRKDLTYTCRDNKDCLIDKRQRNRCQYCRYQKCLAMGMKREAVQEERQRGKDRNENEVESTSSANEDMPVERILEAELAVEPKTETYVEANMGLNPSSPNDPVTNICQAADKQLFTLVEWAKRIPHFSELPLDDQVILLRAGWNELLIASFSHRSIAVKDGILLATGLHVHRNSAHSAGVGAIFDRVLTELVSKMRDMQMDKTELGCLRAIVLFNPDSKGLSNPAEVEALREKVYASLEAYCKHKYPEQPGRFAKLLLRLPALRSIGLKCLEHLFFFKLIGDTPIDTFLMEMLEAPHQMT

c1ccc2[nH]cnc2c1
not listed: [14]
inactive: all other assays above

CCC(C)C=O (centres undefined)
not listed: [3]
inactive: all other assays above

CCCCC(CC)COC(=O)/C=C\C(=O)OCC(CC)CCCC (centres undefined)
not listed: [14]
inactive: all other assays above
